# In PubChem BioAssay AID430 (Sanford-Burnham Center for Chemical Genomics, 2006):
# Among all 63,000 compounds or so, about 1,100 (1.7%) were called active. The entries come from a sample that favours actives as a whole. Results with a measured potency or affinity are listed apart. Values without a mark were called inactive. No stated cut-off is given here; in the data, active means cytotoxicity above about 50%; inactive means the rest.
# Assay: cytotoxicity in HPDE-C7 cells, cell-based, fluorescence, HTS (AID 430);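 further: cells exposed to compound for 48 hours before viability readout; 0% = vehicle and 100% = reference cytotoxic drug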
# Conditions: HPDE-C7 pancreatic duct cells viability, at 10 µM, hits give high values
row,SMILES,cytotoxicity
1,Cc1ccccc1Cn1ccc(NC(=O)c2cc3nc(-c4ccco4)cc(C(F)(F)F)n3n2)n1,53% (active)
2,Cc1cc(-c2nnc3sc(C4CCCCC4)nn23)n[nH]1,4.3%
3,COc1cc(C2c3c(-c4cc(C)cc(C)c4O)n[nH]c3C(=O)N2CCCO)cc(OC)c1OC (stereo unspecified),0.6%
4,C=CCOC(=O)c1[nH]c2c(c1C)C(=O)CC(c1ccco1)C2 (stereo unspecified),74.9% (active)
5,O=C(NC(O)C(=O)c1cccs1)c1cccnc1 (stereo unspecified),-20.3%
6,COc1ccc(NC(=O)c2cccc(-n3cnnn3)c2)cc1,-1.7%
7,CCn1c(C)c(C(C)=O)c(N2CCCCC2)nc1=S,-8.3%
8,COc1ccccc1-c1cc(C(=O)NCc2ccccc2)no1,17.1%
9,COc1ccc(-n2nnnc2-c2cccnc2)cc1,-6.7%
10,COC(=O)C1=C(N)Oc2cc(C)oc(=O)c2C1c1ccncc1 (stereo unspecified),0.6%
11,O=C(O)CCN1C(=O)C(=C2CCCCCC2)SC1=S,-8.4%
12,Oc1c(CN2CCCCC2)cc(COCc2ccccc2)c2cccnc12,-10.8%
13,CCn1c(CN2CCCCCC2=O)nnc1SCc1cnc(-c2ccccc2)s1,4.1%
14,COc1ccc(-c2nnc3ccc(SCC(=O)N4CCN(c5ccccc5)CC4)nn23)cc1,-6.6%
15,COc1cccc(OCc2nc3ccccc3c(=O)n2N)c1,-8.2%
16,CCCn1c(=O)c(C(=O)Nc2nnc(C)s2)c(O)c2ccccc21,75.2% (active)
17,CCC(NC(=O)Nc1ncccc1C)(C(F)(F)F)C(F)(F)F,-6.7%
18,O=C(NCc1ccco1)C(c1cccs1)N(Cc1ccccc1)C(=O)Cn1nnc2ccccc21 (stereo unspecified),3.4%
19,CCOC(=O)c1cnn(-c2ncnc3c2oc2ccccc23)c1N,-2.5%
20,Cc1occc1C(=O)Nc1cccc(C(=O)NCc2ccccc2)c1,-18%
21,COC(=O)c1ccccc1NC(=O)Cn1cc2c(n1)CCC(C)C2 (stereo unspecified),-7.1%
22,CCOC(=O)CCn1c(CC(=O)OCC)nc2ccccc21,-8.6%
23,CC(=O)NC(CCS(C)(=O)=O)C(=O)Nc1c(C)cccc1C (stereo unspecified),10.4%
24,Cc1ccc(-c2nn3c(C)nnc3s2)cc1NC(=O)c1ccc(OC(C)C)cc1,-1%
25,CC(=O)CCc1c(C)[nH]c2ccccc2c1=O,-19.6%
26,COc1cc2c(cc1OC)CN(C(=O)c1ccccc1C(=O)O)CC2,-15.6%

row,SMILES,cytotoxicity
1,Cc1cc(N2C(=O)C(=O)/C(=C(/O)c3ccccc3)C2c2cccc(Br)c2)no1 (stereo unspecified),3.2%
2,CCn1c(Cc2ccccc2)nnc1SCC(=O)Nc1cc(C)on1,4.4%
3,CC(NC(=O)Cc1ccsc1)c1ccc(S(N)(=O)=O)cc1 (stereo unspecified),5.5%
4,CCn1c(=O)cc(OCC(=O)NCc2ccco2)c2ccccc21,5.8%
5,CCn1c(SCC(=O)N2CCN(c3ccccc3F)CC2)nnc1-c1ccoc1C,-0.9%
6,CC1=C(C(=O)OC2CCCCCC2)C(c2ccc(C)o2)C2=C(CCCC2=O)N1 (stereo unspecified),-13.9%
7,CCOc1cc(NC(=O)c2ccco2)c(OCC)cc1NC(=O)c1cc(OC)c(OC)c(OC)c1,14.4%
8,NS(=O)(=O)c1ccc(S(=O)(=O)N(Cc2ccccc2F)CC2CCCO2)cc1 (stereo unspecified),-0.3%
9,CCc1ccc2c(CN3CCc4ccccc43)cc(=O)oc2c1,-5.4%
10,Cc1cc(C)n(CC(=O)n2c3c(c4ccccc42)CCCC3)n1,-18.6%
11,COc1ccc(C(O)P(=O)(O)CCc2ccccc2)cc1 (stereo unspecified),-28.1%
12,COc1nc(Nc2cccc(C(F)(F)F)c2)nc(OC)n1,-28.1%
13,CCOC(=O)N1CCN(C(=O)CSc2nnc(-c3ccc(C(C)(C)C)cc3)o2)CC1,2.6%
14,O=C(c1cnn2ccccc12)N(Cc1ccco1)C1CCCC1,-3.3%
15,C=CCn1c(SCn2nnc3ccccc3c2=O)nnc1-c1ccc(F)cc1,-0.2%
16,COc1ccc2nc(SCC(N)=O)[nH]c2c1,-19.2%
17,CCc1nnc(NC(=O)CSc2nc(C)c3c(c2C#N)CCCC3)s1,76.3% (active)
18,C=C(C)COc1ccc(-c2[nH]ncc2-c2ccc(OC)c(OC)c2)c(O)c1,13.3%
19,CC1CCN(c2nc3ccccc3nc2C(C#N)S(=O)(=O)c2ccccc2)CC1 (stereo unspecified),12.4%
20,O=C(NCC(=O)N(c1ccc(F)cc1)C(C(=O)NCC1CCCO1)c1ccccc1)c1ccco1 (stereo unspecified),-7.1%
21,CC(=O)c1ccc(C(=O)Nc2nnc(-c3ccc(Cl)cc3)o2)cc1,66.8% (active)
22,COc1ccc(C(=O)N2CCN(C(=O)c3cc(OC)c(OC)c(OC)c3)CC2)cc1,5.9%
23,c1ccc(CCc2nc(-c3cccnc3)no2)cc1,-9.2%
24,COc1ccc(OC)c(-c2cc(C(=O)Nc3c(C)nn(Cc4ccc(Cl)cc4)c3C)no2)c1,17.1%
25,O=c1cc(-c2ccccc2)[nH]n1-c1nc2ccccc2s1,61.9% (active)
